This is an account of results in PubChem BioAssay (NCI).

About 83,000 compounds went through this panel and 20% of them were active in at least one assay; those are over-represented in the sample as a whole.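 The endpoint reported here, percent growth, reads 100 for growth as untreated, 0 for no net growth and -100 for all cells dead.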 Values without a mark were called inactive. Active and inactive are the calls of the source.

The test concerns MDA-MB-468 breast. As to the kind of experiment: NCI-60 one-dose screen, 48 h (100 = growth as untreated, 0 = no growth, -100 = all killed). To be noted: 10 µM unless noted. The method, then: Growth inhibition of the MDA-MB-468 human Breast tumor cell line is measured as a screen for anti-cancer activity. Cells are grown in 96 well plates and exposed to the test compound for 48 hours. Compounds are tested at a single concentration, which is 10^-5 M for most compounds. The reported endpoint is percent growth (GI% or GIPRCNT), where numbers from 0 - 100% represent growth inhibition, and numbers from -100% - 0 represent cell death. For example, a value of 40 represents 60% growth inhibition. A value of 0 means no net growth occurred over the course of the experiment. A value of -40 indicates 40% of cells at the beginning of the experiment died by the end of the experiment. A value of -100 means all cells are dead at the end of the experiment.
NCI-60 Human Tumor Cell Lines Screen was performed using the standard one-dose NCI protocol, which is described in more detail at https://dtp.cancer.gov/discovery_development/nci-60/default.htm.
Compounds with GIPRCNT values below 10 were considered active. Activity score was based on GIPRCNT using the following formula: […]
Score is 0 for GIPRCNT values of 100 or above, 50 for GIPRCNT values of 0, and 100 for GIPRCNT values of -100.
For `Cc1ccc(S(=O)(=O)n2cc(C(=O)C(=O)N3CCCCC3)c3ccccc32)cc1`, the growth was 40.2%. Then `O=C(CCN1CCCCC1)c1ccc(Cl)cc1`, with 94.3%; and `COc1cc(/C=C/C(=O)c2ccc(F)cc2)ccc1Oc1nc(NCCO)nc(N2CCOCC2)n1`, with 77.2%; and `Cc1cccc2nnc(-c3ccccc3)n12`, with 106%.

As for `COc1cc(C2CC(c3ccc(Cl)cc3)=NN2C=O)ccc1Oc1ccnc2cc(Cl)ccc12` (stereo not given), the growth was 39.7%. Then `COC1=C(c2ccccc2)C(=O)C(OC)=C(c2ccccc2)C1=O`, with 43%. For `O=C(Nc1ccc(Cl)cc1F)c1ccccc1O`, the growth is 6.26% (active). For the compound `c1cc(OCCN2CCCCC2)cc(-c2n[nH]c3ccc(-c4ncn[nH]4)cc23)c1`, the growth is 93%.

As to `CC/C(=C\c1ccc(OC)cc1)C(=O)c1ccc(OC)cc1`, the growth is 79.2%. Take `Cc1nc2cc(Nc3nc(NCCN)nc(Nc4ccc(F)cc4)n3)ccc2n1Cc1ccccc1`: the growth was 73.2%. With `CSc1nc2ncnc(SC)c2[nH]1` the figure was 106%; with `NC(=O)c1c(NC(=O)c2ccc(C3CCCCC3)cc2)sc2c1CCC(=O)C2`, -10.3% (active); with `N#Cc1c2ccccc2c2n1-c1ccccc1OC(c1ccccc1)C2=O` (stereo not given), 65.7%. With `COc1ccc(Nc2nnc(SCc3ccccc3F)s2)cc1`, the growth is 55.9%. Then `Cn1c(=O)c2c(ncn2CC(=O)Nc2ccc(S(N)(=O)=O)cc2)n(C)c1=O`, with 102%; and `COc1cc(C(=O)/C=C/c2cc(-c3ccc4c(c3)OCO4)n[nH]2)cc(OC)c1OC`, with 29.1%; and `CSc1nc(-c2ccc(F)cc2)c(C#N)c(N2CCOCC2)n1`, with 87.3%. Turning to `COC(=O)OC1C(O[C@H]2C[C@H]3[C@@H]4CC=C5C[C@@H](O)CC[C@]5(C)[C@H]4CC[C@]3(C)[C@H]2[C@H](C)C(=O)CCC(C)C)OCC(O)C1OC1OCC(O)C(O)C1OC(=O)c1ccc(OC)cc1` (stereo not given in full), the growth is -22.8% (active). `C#Cc1cccc(NC(=O)C2CCCCN2C(=O)CCl)c1` (stereo not given): the growth was -60.1% [8.25 µM] (active). As for `Nc1nc(SCC2(CCl)COC2)c2[nH]cnc2n1`, the growth is 108%.

For `Nc1cccc(Cl)c1N`, the growth was -21.1% (active). Regarding `CC(Nc1c(C#N)cnc2ccc(-c3cncc(-c4n[nH]c(=O)o4)c3)cc12)c1ccccc1` (stereo not given), the growth is -41.7% (active). Then `CC(=O)OCC1OC(n2cnc3c(=S)nc(N)[nH]c32)C(OC(C)=O)C1OC(C)=O` (stereo not given), with 68.5%. Consider `CN(CCn1sc(=O)n(Cc2ccccc2)c1=O)Cc1ccc2c(Cl)cc(Cl)c(O)c2n1`, for which the growth was 42.4%.

Regarding `O=C(Nc1nc(-c2ccc(Cl)cc2)cs1)c1cc(O)c(O)c(O)c1`, the growth was 55.8%. With `CSc1ccc(C(=NNS(=O)(=O)c2ccc(C)cc2)c2ccc(Cl)cc2)cc1` the figure was 112%; with `COc1ccccc1NC(=O)N=Nc1c(O)[nH]c2ccccc12`, 86.1%; with `NCCCOc1cc2ccccc2cc1C(=O)NCCCOc1cc2ccccc2cc1C(=O)Nc1ccc(Cl)cc1O`, -89.6% (active). Then `COC(=O)c1ccc(CSc2nnc(-c3c(C)nc4ccc(C)cn34)o2)cc1`, with 93.2%. Take `O=C(Nc1ccc2[nH]c3ccccc3c2c1)c1ccccc1Cl`: the growth is 44.8%. For the compound `CCc1ccc(C2=C(O)C(=O)C(c3ccc(CC)cc3)=C(O)C2=O)cc1`, the growth was -2.72% (active). Take `O=C(/C=C1\C=CN(CCCCCCF)c2ccccc21)n1ccc2ccccc21`: the growth was 84.9%.

Consider `O=C(CN1CCN(c2cc3c(cc2F)c(=O)c(C(=O)O)cn3C2CC2)CC1)Nc1ccc(C(=O)/C=C/c2ccc(Cl)cc2)cc1`, for which the growth is 95.1%. With `O=C1/C(=C/c2cccc(F)c2)CN(C(=O)C(Cl)Cl)C/C1=C\c1cccc(F)c1` the figure was -47.4% (active); with `Clc1ccc(-c2nc(C(Cl)Cl)nc3cc(-c4ccccc4)nn23)cc1`, -33.8% (active); with `CS(=O)(=O)Nc1cc(-c2ccc3ncc(C#N)c(N[C@H](CO)c4ccccc4)c3c2)cnc1Cl`, 14.5%. In the case of `O=C(/C=C/CN1CCOCC1)Nc1cc2c(Nc3cccc(Cl)c3F)ncnc2cc1OCCOC(F)F`, the growth is -15.3% (active). In the case of `O=C(CCCCCCN1CC(=O)N2[C@@H](c3ccc(Cl)s3)c3[nH]c4ccccc4c3C[C@H]2C1=O)NO`, the growth is 30.7%.

On to `CC[C@@](C)(NC(=O)C(C)(C)NC(=O)[C@@H](NC(=O)[C@@H]1CCCN1C(=O)C(C)(C)NC(=O)[C@H](CC(C)C)NC(=O)CNC(=O)C(C)(C)NC(=O)[C@@H](NC(=O)C(C)(C)NC(=O)[C@H](CCC(N)=O)NC(=O)[C@H](C)NC(=O)C(C)(C)NC(=O)[C@H](C)NC(=O)C(C)(C)NC(=O)[C@H](C)NC(=O)C(C)(C)NC(C)=O)C(C)C)C(C)C)C(=O)N[C@@H](CCC(N)=O)C(=O)N[C@@H](CCC(N)=O)C(=O)N[C@H](CO)CC1CCCCC1`, for which the growth was -10.9% [5 µM] (active). `CCOC(=O)C1(Cc2ccccc2)CCN(Cc2cccc(OC)c2O)CC1`: the growth is -9.39% (active).
